Assay results from PubChem BioAssay (NCATS).
“And” between values parts separate entries of the source, which are not always exact repeats. Equal entries are not always repeated. Records with an inconclusive call do not appear. The source made the active and inactive calls. Unless noted, the call rests on the fitted dose curve; in most records, active means well fitted curve in the direction sought with a large enough effect; inconclusive means small, poorly fitted or top-dose-only effect, or another doubt; inactive means no such curve, though single readings can be large; an effect the other way counts as inactive or inconclusive.

Experiments:
[1] = Cell Viability - N2a (AID 540); details: N2a mouse neuroblastoma cell viability; activity change, negative = cytotoxicity: at 92.2 µM (top of the series);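 further: cells exposed to compound for 40 h at 37 °C; plate controls were DMSO alone for no effect and tamoxifen control for full effect; nearly all actives have a fitted effect of over 45% in size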
Outline: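 Luminescent ATP signal (CellTiter-Glo, 20 min at room temperature) served as the viability read-out after N2a cells were treated with compounds for 40 hours at 37 °C. Concentration-response data were fitted to the Hill equation for AC50.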

[2] = Cell Viability - Renal Proximal Tubule (AID 545); details: renal proximal tubule cells viability, primary cells of rat origin; at 91.7 µM (top of the series);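 further: 0% = DMSO only and -100% = 100 µM tamoxifen; nearly all actives have a fitted effect of over 40% in size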
Outline: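 Primary rat renal proximal tubule cells (1000/well) were treated with compounds for 40 hr at 37 °C in complete medium. Intracellular ATP was measured by CellTiter-Glo luminescence, and AC50 values came from Hill-equation fits of concentration-response data.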

[3] = MultiTox-Fluor Cytotoxicity Assay - LYMP1-003 - Dead Cells (AID 961);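 further: 0% = DMSO and 100% = tetraoctylammonium bromide; nearly all actives have a fitted effect of over 70% in size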
Outline: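 LYMP1-003 human lymphoblastoid cells (2500/well) exposed to compound 16 h at 37 C in complete medium; dead-cell protease read with bis-AAF-R110 fluorescence (Ex/Em 485/520) after 60 min at room temperature. Normalized to DMSO and 15 uM tetraoctylammonium bromide; AC50 from Hill fit.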

[4] = Cell Viability - LYMP2-003 (AID 965);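 further: cells exposed to compounds for 24 h before reading; 0% = DMSO only and full effect = 92 µM tetraoctylammonium bromide; nearly all actives have a fitted effect of over 50% in size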
Outline: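 Human lymphoblastoid cells (2500/well) were pre-incubated 5 hr at 37 C, then exposed to compounds over a concentration range for 24 hr at 37 C. Intracellular ATP was read by CellTiter-Glo luminescence; AC50 came from Hill-equation fits.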

[5] = Cell Viability - LYMP2-005 (AID 967);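 further: plate controls were DMSO only for no effect and 92 µM tetraoctylammonium bromide control for full effect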
Outline: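 CellTiter-Glo luminescence (cellular ATP) read-out; LYMP2-005 lymphoblastoid cells, 2500/well, 5 h pre-incubation, then 24 h compound exposure at 37 C in complete medium. Tetraoctylammonium bromide positive control; AC50 by standard Hill fit.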

[6] = Cell Viability - LYMP2-009 (AID 968);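 further: 0% = DMSO alone and the full-kill end = tetraoctylammonium bromide at 92 µM; nearly all actives have a fitted effect of over 55% in size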
[7] = Cell Viability - LYMP2-015 (AID 971);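 further: 0% = DMSO only and full effect = 92 µM tetraoctylammonium bromide; nearly all actives have a fitted effect of over 55% in size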
Outline: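 Luminescent ATP read-out (CellTiter-Glo) served as the viability measure after lymphoblastoid cells were exposed to compounds for 24 hours at 37 C. Concentration-response data were fitted with the Hill equation to give AC50.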

[8] = Cell Viability - LYMP2-019 (AID 973);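 further: 0% = DMSO alone and full effect = 92 µM tetraoctylammonium bromide; nearly all actives have a fitted effect of over 55% in size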
Outline: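 Luminescent ATP read-out (CellTiter-Glo, 30 min room temperature) served as the viability measure after 24 hr treatment of lymphoblastoid cells at 37 C. Concentration-response data were fitted to the Hill equation for AC50.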

[9] = Cell Viability - LYMP2-021 (AID 974);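 further: compound exposure lasts 24 hours at 37 °C; on the % scale 0 is the no-effect control and ±100 the full control effect; nearly all actives have a fitted effect of over 55% in size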
Outline: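 Plate 2500 lymphoblastoid cells per well and incubate 5 hr at 37 C. Add compounds over a concentration range and incubate 24 hr at 37 C. Add CellTiter-Glo, wait 30 min at room temperature, read luminescence.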

[10] = Cell Viability - LYMP2-023 (AID 975)
Outline: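 2500 cells/well, 5 hr 37 C; cpd 24 hr 37 C; CellTiter-Glo, 30 min RT; luminescence. qHTS conc-response, Hill fit -> AC50. Pos ctrl tetraoctylammonium bromide.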

[11] = Cell Viability - LYMP2-025 (AID 976);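 further: plate controls were DMSO only for no effect and tetraoctylammonium bromide control for full effect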
Outline: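 Seed 2500 LYMP2-025 cells/well; 5 hr at 37 C; add compound; 24 hr at 37 C; add CellTiter-Glo; 30 min RT; read luminescence. AC50 from Hill-modelled concentration-response.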

[12] = Cell Viability - LYMP2-002 (AID 977);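 further: plate controls were DMSO only for no effect and 92 µM tetraoctylammonium bromide for full effect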
Outline: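 Cytotoxicity is scored as concentration-dependent loss of cellular ATP in a human lymphoblastoid line after 24 hr compound treatment at 37 C. AC50 is obtained by modelling concentration-response data with the Hill equation.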

[13] = Cell Viability - LYMP2-006 (AID 978); further: on the % scale 0 is the no-effect control and ±100 the full control effect; nearly all actives have a fitted effect of over 60% in size
Outline: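 Human lymphoblastoid cells, 2500 per well, were preincubated 5 hr at 37 C, then exposed to compounds for 24 hr at 37 C in complete medium. Viability was read as intracellular ATP by CellTiter-Glo luminescence; AC50 from Hill-equation fits of qHTS concentration-response data.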

[14] = Cell Viability - LYMP2-008 (AID 980); further: on the % scale 0 is the no-effect control and ±100 the full control effect; nearly all actives have a fitted effect of over 60% in size
Outline: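 qHTS, human lymphoblastoid line, 2500 cells/well; 5 hr preincubation, 24 hr compound, 37 C. CellTiter-Glo ATP luminescence. AC50 via Hill equation. Tetraoctylammonium bromide positive control.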

[15] = Cell Viability - LYMP2-014 (AID 983);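 further: plate controls were DMSO only for no effect and 92 µM tetraoctylammonium bromide for full effect; nearly all actives have a fitted effect of over 50% in size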
Outline: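 Luminescent ATP signal (CellTiter-Glo, 30 min at room temperature) serves as the viability read-out after 24 hr compound exposure at 37 C. Cells were seeded at 2500 per well and settled 5 hr beforehand.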

[16] = Cell Viability - LYMP2-016 (AID 984)
Outline: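 Human lymphoblastoid cells (LYMP2-016), 2500/well in complete medium, preincubated 5 hr at 37 C, then compound-treated 24 hr at 37 C. Intracellular ATP read by CellTiter-Glo luminescence after 30 min at room temperature; AC50 from Hill-equation concentration-response fits.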

[17] = Cell Viability - LYMP2-026 (AID 989); further: on the % scale 0 is the no-effect control and ±100 the full control effect; nearly all actives have a fitted effect of over 50% in size
Outline: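 Luminescent ATP signal (CellTiter-Glo, 30 min room temperature) measures viable lymphoblastoid cells after 24 hr compound treatment at 37 C. Decreased ATP reflects acute toxicity; AC50 values come from Hill-equation modeling.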

[18] = Cell Viability - LYMP1-002 - Assay at 40 hr (AID 994);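 further: 0% = DMSO only and full inhibition = 92 µM tetraoctylammonium bromide; nearly all actives have a fitted effect of over 60% in size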
Outline: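 Luminescent ATP signal served as the viability readout, with decreases taken as toxicity. Cells were treated with compounds across a concentration range for 40 hours at 37 C, and AC50 values came from standard Hill modeling.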

[19] = biological target: Thyroid hormone receptor beta (Homo sapiens) (UniProt P10828); assay: qHTS assay for small molecule agonists of thyroid hormone receptor beta signaling (AID 588545; calls by dose curve)
Outline: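 HEK 293 TR-UAS-bla; agonist mode; 18 hrs, 37 C; CCF4, ex 405/em 460 and 530 nm; norm. T3 10 nM = 100%, DMSO = 0%; Hill fit → EC50, efficacy.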

[20] = biological target: Retinoic acid receptor RXR-alpha (Homo sapiens) (UniProt P19793); assay: qHTS assay for small molecule antagonists of retinoid X receptor alpha signaling (AID 588546; active means well fitted inhibition curve with a large enough effect in the signal ratio, with a control signal flat, not every such curve was filed as active; the % refers to the signal ratio;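 further: cells stimulated with 9-cis-retinoic acid as agonist; on the % scale 0 is the no-effect control and ±100 the full control effect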); details: HEK293T RXRa-UAS-bla, beta-lactamase ratio, antagonist mode
Outline: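 Beta-lactamase reporter inhibition, read as CCF4 fluorescence ratio (ex 405, em 460/530 nm) after 2 h at RT. HEK293T UAS-bla cells, 2500/well, were stimulated with 9-cis-RA at 500 or 100 nM final alongside test compound for 18 h at 37 C.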

Chain of Retinoic acid receptor RXR-alpha (Homo sapiens) (P19793 whole entry, looked up): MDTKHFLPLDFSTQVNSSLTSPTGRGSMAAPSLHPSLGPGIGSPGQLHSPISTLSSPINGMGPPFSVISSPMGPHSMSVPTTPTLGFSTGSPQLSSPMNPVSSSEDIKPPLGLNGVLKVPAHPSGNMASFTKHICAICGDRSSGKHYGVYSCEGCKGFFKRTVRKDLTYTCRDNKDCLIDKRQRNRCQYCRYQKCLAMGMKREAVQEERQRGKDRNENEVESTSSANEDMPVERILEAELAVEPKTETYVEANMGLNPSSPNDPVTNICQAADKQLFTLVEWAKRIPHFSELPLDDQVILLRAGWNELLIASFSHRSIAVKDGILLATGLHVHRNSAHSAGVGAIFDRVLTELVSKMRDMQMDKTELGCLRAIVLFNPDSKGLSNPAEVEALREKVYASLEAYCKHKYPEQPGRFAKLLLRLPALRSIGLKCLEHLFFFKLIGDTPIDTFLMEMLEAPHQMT
Chain of Thyroid hormone receptor beta (Homo sapiens) (P10828 whole entry, looked up): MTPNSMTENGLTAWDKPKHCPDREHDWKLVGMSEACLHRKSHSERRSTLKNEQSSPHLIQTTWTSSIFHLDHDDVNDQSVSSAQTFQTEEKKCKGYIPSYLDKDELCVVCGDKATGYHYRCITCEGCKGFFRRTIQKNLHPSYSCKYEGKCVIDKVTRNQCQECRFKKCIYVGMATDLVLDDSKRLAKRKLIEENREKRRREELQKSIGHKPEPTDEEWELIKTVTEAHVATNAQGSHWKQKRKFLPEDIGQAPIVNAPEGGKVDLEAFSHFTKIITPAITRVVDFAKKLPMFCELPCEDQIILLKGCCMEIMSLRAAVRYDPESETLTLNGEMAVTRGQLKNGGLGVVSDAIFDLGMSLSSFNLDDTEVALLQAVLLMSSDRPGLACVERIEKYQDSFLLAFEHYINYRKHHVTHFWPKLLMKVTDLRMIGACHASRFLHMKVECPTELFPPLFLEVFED

COC(=O)CCCCC(=O)OC
inactive: activity change, negative = cytotoxicity [1] 4.03% | activity change, negative = cytotoxicity [2] 5.83% | Potency [3] | Potency [4] | Potency [5] | Potency [6] | Potency [7] | Potency [8] | Potency [9] | Potency [10] | Potency [11] | Potency [12] | Potency [13] | Potency [14] | Potency [15] | Potency [16] | Potency [17] | Potency [18] | outcome [19] | max response [20] -2.55% and -9.27% and -5.71%

Nc1ccc(S(=O)(=O)O)cc1
inactive: activity change, negative = cytotoxicity [1] -1.94% | activity change, negative = cytotoxicity [2] -9.81% | Potency [3] | Potency [4] | Potency [5] | Potency [6] | Potency [7] | Potency [8] | Potency [9] | Potency [10] | Potency [11] | Potency [12] | Potency [13] | Potency [14] | Potency [15] | Potency [16] | Potency [17] | Potency [18] | outcome [19] | max response [20] -17.1%

CN(C)CCCCCCN(C)C
inactive: activity change, negative = cytotoxicity [1] 1.64% | activity change, negative = cytotoxicity [2] -0.404% | Potency [3] | Potency [4] | Potency [5] | Potency [6] | Potency [7] | Potency [8] | Potency [9] | Potency [10] | Potency [11] | Potency [12] | Potency [13] | Potency [14] | Potency [15] | Potency [16] | Potency [17] | Potency [18] | outcome [19] | max response [20] 23.1%

Cc1ccc([N+](=O)[O-])cc1N
inactive: activity change, negative = cytotoxicity [1] -2.12% | activity change, negative = cytotoxicity [2] -8.34% | Potency [3] | Potency [4] | Potency [5] | Potency [6] | Potency [7] | Potency [8] | Potency [9] | Potency [10] | Potency [11] | Potency [12] | Potency [13] | Potency [14] | Potency [15] | Potency [16] | Potency [17] | Potency [18] | outcome [19] | max response [20] -2.87% and -11.4%

CC(C)=CCCC(C)CCO (stereo not drawn)
inactive: activity change, negative = cytotoxicity [1] -9.36% | activity change, negative = cytotoxicity [2] -2.53% | Potency [3] | Potency [4] | Potency [5] | Potency [6] | Potency [7] | Potency [8] | Potency [9] | Potency [10] | Potency [11] | Potency [12] | Potency [13] | Potency [14] | Potency [15] | Potency [16] | Potency [17] | Potency [18] | outcome [19] | max response [20] -7.24% and 2.51%

COc1c2ccoc2cc2oc(=O)ccc12
inactive: activity change, negative = cytotoxicity [1] 0.867% | activity change, negative = cytotoxicity [2] -16.3% | Potency [3] | Potency [4] | Potency [5] | Potency [6] | Potency [7] | Potency [8] | Potency [9] | Potency [10] | Potency [11] | Potency [12] | Potency [13] | Potency [14] | Potency [15] | Potency [16] | Potency [17] | Potency [18] | outcome [19] | max response [20] 23.4%

c1ccccc1
inactive: activity change, negative = cytotoxicity [1] -0.296% and -3.09% | activity change, negative = cytotoxicity [2] 3.93% and -11% | Potency [3] | Potency [4] | Potency [5] | Potency [6] | Potency [7] | Potency [8] | Potency [9] | Potency [10] | Potency [11] | Potency [12] | Potency [13] | Potency [14] | Potency [15] | Potency [16] | Potency [17] | Potency [18] | outcome [19]

CCCCCCCCO
inactive: activity change, negative = cytotoxicity [1] -10.6% | activity change, negative = cytotoxicity [2] -1.75% | Potency [3] | Potency [4] | Potency [6] | Potency [7] | Potency [8] | Potency [9] | Potency [10] | Potency [11] | Potency [12] | Potency [13] | Potency [14] | Potency [15] | Potency [16] | Potency [17] | Potency [18] | outcome [19] | max response [20] 1.87% and 1.57% and -7.12%

COC(=O)c1ccc(C=O)cc1
inactive: activity change, negative = cytotoxicity [1] -4.37% | activity change, negative = cytotoxicity [2] -14.2% | Potency [3] | Potency [4] | Potency [5] | Potency [6] | Potency [7] | Potency [8] | Potency [9] | Potency [10] | Potency [11] | Potency [12] | Potency [13] | Potency [14] | Potency [15] | Potency [16] | Potency [17] | Potency [18] | outcome [19] | max response [20] 21.2% and -1.21%
